Data taken from PubChem BioAssay.
Inconclusive results are not listed. Calls of active or inactive are those of the source.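 The calls were made as follows, unless noted: active = GFP signal, as percent of the solvent control, above the screen mean plus 3 SD, about 149; inconclusive = no reading because the compound's own fluorescence upset strain identification; inactive = the rest.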

Experiments:
[1] = rapamycin-like changes in RPL19A-GFP expression – cell-based, S. cerevisiae, multiplex flow cytometry, primary screen (AID 1862; in the data active = percent of DMSO control GFP below about 86%;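 also: lower values mimic rapamycin by blocking the RPL19A rise seen in DMSO cells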); settings: S. cerevisiae RPL19A-GFP strain, flow cytometry fluorescence, 3 h; at 10 µM; stronger effect = lower value
[2] = TOR pathway GLN3 branch reporter MEP2-GFP changes – S. cerevisiae, multiplex flow cytometry, primary screen (AID 1867;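 active = GFP response, as percent of the DMSO control, above the screen-wide mean plus 3 SD, about 139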;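 also: median GFP channel fluorescence of barcode-gated MEP2-GFP cells measured by flow cytometry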); settings: S. cerevisiae MEP2-GFP strain, 3 h, at 10 µM, stronger effect = higher value, 100% means same as DMSO wells
[3] = TOR pathway RTG branch CIT2 reporter changes – S. cerevisiae, GFP fusion, multiplex flow cytometry, primary screen (AID 1870;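 active = percent response above a set limit, the screen-wide mean plus 3 SD, cut at about 130% in these data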;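 also: barcoded CIT2-GFP strain pooled with four other GFP strains with rapamycin as positive control; median GFP fluorescence per well over plate mean of DMSO wells so 100% = DMSO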); settings: S. cerevisiae CIT2-GFP expression, 3 h, at 10 µM, stronger effect = higher value
[4] = TOR pathway LAP4-GFP level changes – S. cerevisiae, multiplex flow cytometry, primary screen (AID 1873); settings: S. cerevisiae LAP4-GFP expression, 3 h, at 10 µM, stronger effect = higher value
[5] = yeast AGP1-GFP level changes, GLN3 branch – cell-based, multiplex flow cytometry, S. cerevisiae, primary screen (AID 1887;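 active = GFP signal above the screen-wide mean plus 3 SD, that is over about 124.5% of the solvent control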;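 also: AGP1-GFP fusion strain of S. cerevisiae within a five-strain barcoded multiplex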); settings: 3 h, at 10 µM, stronger effect = higher value
[6] = reduced mouse 2C T cell binding to pMHC/ICAM-1 vesicles – MLPCN validation set, flow cytometry, LFA-1/ICAM-1 modulator project, pilot screen (AID 2523;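 active = response below a set limit, under 55% cells CD8-positive and vesicle-bound, and CD8 cells' 90th-percentile brightness under 279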;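 as to vesicle binding response: mean PE anti-B7-1 fluorescence of CD8+ cells relative to row control; 100% = QL9-loaded vesicles with DMSO vehicle in the same plate row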); settings: 2C mouse CD8+ T cells, at 7 µM, stronger effect = lower value; double positive events: measured here: CD8+/vesicle+ event percentage
[7] = molecular target: Integrin beta-1 (Homo sapiens) + Integrin alpha-4 (Homo sapiens) (UniProt P13612+P05556); assay: alpha4beta1 integrin LIBS antibody binding reduction – U937 cells, HUTS-21 mAb, flow cytometry, validation set, VLA-4 allosteric modulator project, pilot screen (AID 2674;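 active = inhibition above 50%, about 3 SD of the validation set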;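 also: antibody binding induced by the VLA-4 ligand LDV present at three times its Kd; 0% = LDV ligand with antibody and no compound and 100% = antibody without LDV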); settings: HUTS-21 LIBS mAb binding, at 6.7 µM, stronger effect = higher value, binding induced by LDV ligand
[8] = calorie-restriction mimetic ROS inhibitors, yeast – validation compound set, pilot screen (AID 2706;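 active = superoxide response below 65% of plate, a cut near 3 SD across the whole screen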;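 also: yeast exposed to compound for one week at 30 degrees C before staining; 100% = mean of all compound wells on the same plate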); settings: S. cerevisiae aging, superoxide DHE fluorescence; at 10 µM; stronger effect = lower value
[9] = molecular target: Beta-adrenergic receptor kinase 1 (Homo sapiens) (UniProt P25098); assay: GRK2 binders displacing RNA aptamer, biochemical, validation, human GRK2, bead flow cytometry (AID 488806;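 active = aptamer binding inhibition above 30%, about 3 SD of noise from non-fluorescent compounds; inactive = inhibition at or below 30%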); settings: bead-bound GRK2, FAM-aptamer displacement, at 10 µM, stronger effect = higher value
[10] = molecular target: Beta-2 adrenergic receptor (Homo sapiens) (UniProt P07550); assay: agonist-induced loss of surface beta2AR – cell-based, FAP fluorogen, flow cytometry, validation set, pilot screen (AID 504459;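 active = percent response above 42, roughly 3 SD of non-fluorescent test compounds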;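 also: agonist-driven loss of surface beta2AR via internalization measured by FAP dye flow cytometry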); settings: Am2.2-beta2AR cells, at 10 µM, stronger effect = higher value
[11] = molecular target: AP-2 complex subunit beta (Homo sapiens) (UniProt P63010); assay: beta-arrestin/AP2 interaction blockers – biochemical, validation set, GST-AP2 beads, flow cytometry, pilot screen (AID 504541;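 active = inhibition above 54%, about 3 SD of non-fluorescent compounds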;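 also: AP2 carries R879A mutation and is captured from E. coli lysate; bead-bound FITC arrestin peptide fluorescence measuring arrestin peptide binding to AP2; 0% = DMSO wells and 100% = excess unlabeled arrestin peptide control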); settings: FITC arrestin peptide, at 10 µM, stronger effect = higher value, AP2 beta2 appendage fragment, R879A mutant
[12] = cytosolic pH regulators acting via V-ATPase – S. cerevisiae, pHLuorin, HTS validation (AID 504600; in the data active = response above about 15%;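 also: plate controls were DMSO for no effect and reference compound for full effect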); settings: V-ATPase proton transport, at 10 µM, stronger effect = higher value
[13] = tested on: anti-desmoglein-3 scFv antibody binding to human DSG3; assay: blockers of pathogenic pemphigus antibody–desmoglein-3 binding – biochemical, validation compound set, bead-based, flow cytometry, pilot screen (AID 588368;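 active = binding below the plate cutoff, the plate median minus 3 SD, with a reading above zero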;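 also: signal is the median channel fluorescence of bead-bound GFP antibody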); settings: Protein G beads, DSG3-Fc, scFv-GFP binding, at 10 µM, stronger effect = lower value
[14] = Nile Red efflux blockade in pump-expressing yeast – validation compound set, multiplex, phenotypic, pilot screen (AID 588506;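 active = efflux inhibition above 0.42, the validation set average plus 4 SD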;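 also: Nile Red retained in cells so higher fluorescence means more efflux inhibition; 0 = negative control wells and 1 = enniatin B 25 µM full block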); settings: S. cerevisiae pump-expressing triplex, Nile Red efflux flow cytometry; at 10 µM; stronger effect = higher value; the pumps come from Candida albicans
[15] = molecular target: ATP-binding cassette sub-family B member 6 (Homo sapiens) (UniProt Q9NP58); assay: blockers of ABCB6-driven porphyrin uptake – K562-ABCB6 cells, flow cytometry, validation set, pilot screen (AID 588550;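 active = inhibition above the screen-wide mean plus 3 SD, about 51%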;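 also: 0% = DMSO wells and 100% = benzethonium chloride 70 µM positive control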); settings: K562-ABCB6 porphyrin accumulation, 1 h, at 10 µM, stronger effect = higher value
[16] = AML differentiation inducers, ER-HoxA9 marrow cells – cell-based, GFP/MAC1 double positive, flow cytometry, validation set, primary screen (AID 588685;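 active = differentiation response of at least 50%, scaled between solvent and reference control, from cells with both markers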;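 also: compound exposure lasts four days before antibody staining and flow analysis; 0% = DMSO wells and 100% = 5 µM fulvestrant positive control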); settings: stronger effect = higher value, normalized: vehicle 0, fulvestrant 100

Chain of AP-2 complex subunit beta (Homo sapiens) (P63010 whole entry, looked up, the tested form may be a part, one chain of several): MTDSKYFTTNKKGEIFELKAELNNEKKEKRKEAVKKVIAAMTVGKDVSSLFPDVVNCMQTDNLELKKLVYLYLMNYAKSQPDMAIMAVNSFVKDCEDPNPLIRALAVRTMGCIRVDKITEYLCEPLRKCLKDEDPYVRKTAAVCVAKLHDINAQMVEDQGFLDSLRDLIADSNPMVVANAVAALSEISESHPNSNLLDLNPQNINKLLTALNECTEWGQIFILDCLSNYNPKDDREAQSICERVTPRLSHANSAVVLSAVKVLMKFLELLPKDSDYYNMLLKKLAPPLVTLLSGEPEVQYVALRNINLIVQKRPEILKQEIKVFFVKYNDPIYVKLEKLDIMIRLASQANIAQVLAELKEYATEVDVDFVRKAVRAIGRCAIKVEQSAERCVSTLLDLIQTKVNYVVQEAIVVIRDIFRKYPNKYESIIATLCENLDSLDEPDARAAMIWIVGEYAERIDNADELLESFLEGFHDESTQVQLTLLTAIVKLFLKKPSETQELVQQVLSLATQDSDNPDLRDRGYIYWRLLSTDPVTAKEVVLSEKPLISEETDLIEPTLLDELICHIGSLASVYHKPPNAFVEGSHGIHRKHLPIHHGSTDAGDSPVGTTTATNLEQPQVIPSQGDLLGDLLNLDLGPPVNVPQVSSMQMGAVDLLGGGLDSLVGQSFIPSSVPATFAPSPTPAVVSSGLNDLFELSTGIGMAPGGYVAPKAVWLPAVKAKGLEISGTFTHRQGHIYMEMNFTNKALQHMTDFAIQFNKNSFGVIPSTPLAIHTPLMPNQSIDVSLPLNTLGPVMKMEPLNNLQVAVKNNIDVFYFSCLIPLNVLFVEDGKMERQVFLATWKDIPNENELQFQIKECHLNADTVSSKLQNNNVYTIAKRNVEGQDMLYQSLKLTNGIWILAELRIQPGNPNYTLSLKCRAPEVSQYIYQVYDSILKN
Chain of ATP-binding cassette sub-family B member 6 (Homo sapiens) (Q9NP58 whole entry, looked up): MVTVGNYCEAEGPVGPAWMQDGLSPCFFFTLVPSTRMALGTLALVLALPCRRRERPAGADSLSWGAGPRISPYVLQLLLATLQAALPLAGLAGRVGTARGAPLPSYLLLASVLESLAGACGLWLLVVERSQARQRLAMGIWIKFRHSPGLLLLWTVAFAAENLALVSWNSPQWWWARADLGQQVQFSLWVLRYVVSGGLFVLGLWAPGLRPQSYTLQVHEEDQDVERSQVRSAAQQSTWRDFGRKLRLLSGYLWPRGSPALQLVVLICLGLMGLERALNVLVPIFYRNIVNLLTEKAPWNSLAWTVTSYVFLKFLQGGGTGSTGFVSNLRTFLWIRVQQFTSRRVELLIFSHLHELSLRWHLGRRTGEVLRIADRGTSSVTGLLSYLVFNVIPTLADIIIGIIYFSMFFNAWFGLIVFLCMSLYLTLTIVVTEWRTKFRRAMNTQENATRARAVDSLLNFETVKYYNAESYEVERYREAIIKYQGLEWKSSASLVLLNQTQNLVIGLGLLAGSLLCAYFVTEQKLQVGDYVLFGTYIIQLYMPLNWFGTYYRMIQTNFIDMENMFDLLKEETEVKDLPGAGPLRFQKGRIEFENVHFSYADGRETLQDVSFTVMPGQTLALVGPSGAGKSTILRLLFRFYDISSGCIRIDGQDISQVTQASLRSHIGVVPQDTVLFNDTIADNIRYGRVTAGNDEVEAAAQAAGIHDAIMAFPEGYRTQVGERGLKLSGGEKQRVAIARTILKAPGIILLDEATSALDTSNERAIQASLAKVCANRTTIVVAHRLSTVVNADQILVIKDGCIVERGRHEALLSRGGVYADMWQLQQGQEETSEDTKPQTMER
Chain of Beta-adrenergic receptor kinase 1 (Homo sapiens) (P25098 whole entry, looked up): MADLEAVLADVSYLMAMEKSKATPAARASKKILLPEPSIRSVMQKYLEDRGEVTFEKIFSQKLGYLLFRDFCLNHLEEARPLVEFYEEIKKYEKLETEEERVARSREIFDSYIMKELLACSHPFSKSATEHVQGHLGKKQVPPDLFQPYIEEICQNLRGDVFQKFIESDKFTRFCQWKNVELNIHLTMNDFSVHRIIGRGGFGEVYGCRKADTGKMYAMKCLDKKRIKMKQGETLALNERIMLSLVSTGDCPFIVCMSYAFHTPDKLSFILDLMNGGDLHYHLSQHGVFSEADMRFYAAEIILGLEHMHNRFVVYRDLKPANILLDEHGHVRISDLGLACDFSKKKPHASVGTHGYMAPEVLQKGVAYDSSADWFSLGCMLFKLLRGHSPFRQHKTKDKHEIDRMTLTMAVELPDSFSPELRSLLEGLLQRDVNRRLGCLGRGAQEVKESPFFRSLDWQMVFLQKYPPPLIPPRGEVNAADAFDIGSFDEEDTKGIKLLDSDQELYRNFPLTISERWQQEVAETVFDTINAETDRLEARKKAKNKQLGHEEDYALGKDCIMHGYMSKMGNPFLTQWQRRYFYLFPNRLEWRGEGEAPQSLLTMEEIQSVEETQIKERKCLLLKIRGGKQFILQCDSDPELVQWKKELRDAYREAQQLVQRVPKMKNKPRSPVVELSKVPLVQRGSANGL
Chain of Integrin beta-1 (Homo sapiens) + Integrin alpha-4 (Homo sapiens) (P05556 whole entry, looked up): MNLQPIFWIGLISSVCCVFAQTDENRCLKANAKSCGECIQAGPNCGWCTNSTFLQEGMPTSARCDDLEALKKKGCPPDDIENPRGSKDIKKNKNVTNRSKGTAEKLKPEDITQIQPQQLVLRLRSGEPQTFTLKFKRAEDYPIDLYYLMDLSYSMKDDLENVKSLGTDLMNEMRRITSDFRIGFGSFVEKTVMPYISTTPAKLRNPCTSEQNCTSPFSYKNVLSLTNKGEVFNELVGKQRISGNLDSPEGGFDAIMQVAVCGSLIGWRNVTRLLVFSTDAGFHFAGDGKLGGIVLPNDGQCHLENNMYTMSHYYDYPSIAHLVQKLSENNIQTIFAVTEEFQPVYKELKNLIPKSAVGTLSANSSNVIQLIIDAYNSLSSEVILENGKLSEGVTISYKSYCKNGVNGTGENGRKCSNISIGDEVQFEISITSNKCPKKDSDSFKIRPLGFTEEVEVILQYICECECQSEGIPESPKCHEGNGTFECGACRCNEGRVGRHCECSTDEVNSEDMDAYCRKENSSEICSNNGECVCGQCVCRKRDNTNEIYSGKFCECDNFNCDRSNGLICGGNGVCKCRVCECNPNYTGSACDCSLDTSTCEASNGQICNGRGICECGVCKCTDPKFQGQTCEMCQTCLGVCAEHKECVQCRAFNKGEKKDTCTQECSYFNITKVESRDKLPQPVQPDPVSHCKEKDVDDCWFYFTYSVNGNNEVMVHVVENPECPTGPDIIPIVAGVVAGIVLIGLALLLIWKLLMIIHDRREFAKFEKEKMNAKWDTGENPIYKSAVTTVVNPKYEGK
Chain of Integrin beta-1 (Homo sapiens) + Integrin alpha-4 (Homo sapiens) (P13612 whole entry, looked up): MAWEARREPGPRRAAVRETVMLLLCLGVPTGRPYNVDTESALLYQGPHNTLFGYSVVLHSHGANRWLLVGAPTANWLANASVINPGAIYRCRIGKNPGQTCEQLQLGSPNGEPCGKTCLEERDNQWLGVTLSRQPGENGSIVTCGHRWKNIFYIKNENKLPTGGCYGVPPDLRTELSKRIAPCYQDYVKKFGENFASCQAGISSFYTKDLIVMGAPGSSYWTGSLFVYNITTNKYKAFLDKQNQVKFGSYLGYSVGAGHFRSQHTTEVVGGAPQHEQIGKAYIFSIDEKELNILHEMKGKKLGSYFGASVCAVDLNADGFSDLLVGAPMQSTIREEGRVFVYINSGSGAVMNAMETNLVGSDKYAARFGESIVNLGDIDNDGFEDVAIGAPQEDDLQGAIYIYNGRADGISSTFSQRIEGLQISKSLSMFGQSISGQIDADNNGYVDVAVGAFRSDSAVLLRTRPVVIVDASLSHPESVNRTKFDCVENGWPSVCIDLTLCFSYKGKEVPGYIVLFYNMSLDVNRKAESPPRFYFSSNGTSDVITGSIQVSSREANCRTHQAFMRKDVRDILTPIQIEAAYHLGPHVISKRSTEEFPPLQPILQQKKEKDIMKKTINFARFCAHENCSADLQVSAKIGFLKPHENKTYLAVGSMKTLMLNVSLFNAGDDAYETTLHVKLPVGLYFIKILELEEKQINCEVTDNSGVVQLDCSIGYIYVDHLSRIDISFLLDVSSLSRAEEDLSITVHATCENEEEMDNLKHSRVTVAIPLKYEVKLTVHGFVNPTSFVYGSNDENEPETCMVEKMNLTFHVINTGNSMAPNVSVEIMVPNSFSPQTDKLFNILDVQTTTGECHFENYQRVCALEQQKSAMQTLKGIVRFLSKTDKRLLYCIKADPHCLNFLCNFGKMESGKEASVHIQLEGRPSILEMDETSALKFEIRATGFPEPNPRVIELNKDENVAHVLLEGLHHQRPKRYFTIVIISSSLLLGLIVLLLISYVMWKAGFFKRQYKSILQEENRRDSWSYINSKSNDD
Chain of Beta-2 adrenergic receptor (Homo sapiens) (P07550 whole entry, looked up): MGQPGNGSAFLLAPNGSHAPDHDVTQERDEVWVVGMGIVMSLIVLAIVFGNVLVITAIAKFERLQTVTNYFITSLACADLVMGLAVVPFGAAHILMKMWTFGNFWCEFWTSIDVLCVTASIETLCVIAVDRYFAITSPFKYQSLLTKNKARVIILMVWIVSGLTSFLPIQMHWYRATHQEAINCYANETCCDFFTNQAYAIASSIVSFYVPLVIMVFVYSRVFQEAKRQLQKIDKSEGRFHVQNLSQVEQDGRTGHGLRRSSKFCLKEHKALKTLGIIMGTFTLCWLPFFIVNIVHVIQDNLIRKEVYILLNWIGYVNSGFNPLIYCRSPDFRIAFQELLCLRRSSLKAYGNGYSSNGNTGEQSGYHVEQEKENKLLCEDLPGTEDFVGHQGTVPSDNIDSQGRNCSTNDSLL

Row | Compound | percent of DMSO control GFP [1] | GFP response vs DMSO [2] | percent response of DMSO control [3] | GFP response vs DMSO [4] | GFP response, % of DMSO [5] | double positive events [6] | vesicle binding response [6] | inhibition [7] | superoxide response (% of plate) [8] | aptamer binding inhibition [9] | response [10] | inhibition [11] | response [12] | binding (% of control) [13] | efflux inhibition (fraction of control) [14] | inhibition [15] | differentiation response [16]
1 | COc1ccccc1C(=O)Nc1cc2cc(Br)ccc2oc1=O | 101% (inactive) | 106% (inactive) | 96% (inactive) | 99.4% (inactive) | 101% (inactive) | 58.5% | 30.4% (inactive) | -4.61% (inactive) | 97.2% (inactive) | 3% (inactive) | 4.22% (inactive) | -7.21% (inactive) | -0.54% (inactive) | 101% (inactive) | -0.47 (inactive) | 12% (inactive) | -5.68% (inactive)
2 | CCN(CC)c1ccc(C2=NNC(=O)CC2C)cc1[N+](=O)[O-] (centres undefined) | 97.4% (inactive) | 102% (inactive) | 95.8% (inactive) | 119% (inactive) | 105% (inactive) | 60.7% | 189% (inactive) | -15.4% (inactive) | 110% (inactive) | 3% (inactive) | 0.9% (inactive) | -4.02% (inactive) | -0.46% (inactive) | 98.9% (inactive) | -0.21 (inactive) | -22% (inactive) | -4% (inactive)
3 | CCN(CC)C(=O)c1sc(NC(=O)c2c(OC)cccc2OC)c(C#N)c1C | 101% (inactive) | 98.7% (inactive) | 105% (inactive) | 88.2% (inactive) | 94.7% (inactive) | 66.7% | 229% (inactive) | 1.59% (inactive) | 95.2% (inactive) | 4% (inactive) | -1.95% (inactive) | -5.78% (inactive) | 12% (inactive) | 97.3% (inactive) | -0.025 (inactive) | 14% (inactive) | 5.67% (inactive)
4 | CSCCC(NC(=O)OC(C)(C)C)C(=O)Oc1ccc2c(=O)c(-c3ccc4c(c3)OCCO4)coc2c1 (centres undefined) | 95.9% (inactive) | 107% (inactive) | 94.8% (inactive) | 132% (inactive) | 102% (inactive) | 59.4% | 190% (inactive) | -1.79% (inactive) | 99.7% (inactive) | 2% (inactive) | 0.95% (inactive) | 3.81% (inactive) | -3.69% (inactive) | 100% (inactive) | -0.1 (inactive) | 1% (inactive) | 5.6% (inactive)
5 | COc1ccc2c(c1O)Cc1ccccc1C2=O | 94.8% (inactive) | 139% (inactive) | 110% (inactive) | 84.7% (inactive) | 92.4% (inactive) | 56.5% | 220% (inactive) | -13.9% (inactive) | 117% (inactive) | 0% (inactive) | 0.34% (inactive) | 46.1% (inactive) | -2.94% (inactive) | 104% (inactive) | -0.06 (inactive) | 109% (active) | -0.82% (inactive)
6 | Cc1ccnc(NS(=O)(=O)c2ccc(N)cc2)n1 | 102% (inactive) | 99.7% (inactive) | 106% (inactive) | 102% (inactive) | 111% (inactive) | 63.6% | 203% (inactive) | 19% (inactive) | 92.2% (inactive) | -1% (inactive) | 5.51% (inactive) | -0.12% (inactive) | -1.12% (inactive) | 94% (inactive) | -0.3 (inactive) | -3% (inactive) | 1.28% (inactive)
7 | CO[C@@]1(NC(=O)Cc2cccs2)C(=O)N2C(C(=O)O)=C(COC(N)=O)CS[C@@H]21 | 91.5% (inactive) | 130% (inactive) | 111% (inactive) | 83.6% (inactive) | 119% (inactive) | 64.1% | 191% (inactive) | -18.8% (inactive) | 112% (inactive) | 9% (inactive) | -3.96% (inactive) | 1.97% (inactive) | -0.45% (inactive) | 93.6% (inactive) | 0.16 (inactive) | 14% (inactive) | -7.37% (inactive)
8 | O=C(Nc1ccccc1C(=O)N1CCCCCC1)c1ccccc1Cl | 103% (inactive) | 103% (inactive) | 94.9% (inactive) | 96.5% (inactive) | 102% (inactive) | 60.2% | 146% (inactive) | -10.3% (inactive) | 115% (inactive) | 4% (inactive) | -9.01% (inactive) | 26.6% (inactive) | -0.64% (inactive) | 100% (inactive) | -0.06 (inactive) | 7% (inactive) | 8.02% (inactive)
9 | COc1cc(C(=O)NCCc2c[nH]c3ccccc23)ccc1OCc1c(C)noc1C | 96.7% (inactive) | 106% (inactive) | 98.6% (inactive) | 120% (inactive) | 93.5% (inactive) | 56% | 295% (inactive) | -15.4% (inactive) | 110% (inactive) | 0% (inactive) | 6.37% (inactive) | -0.24% (inactive) | 1.87% (inactive) | 107% (inactive) | -0.03 (inactive) | 3% (inactive) | 10.4% (inactive)
10 | Cc1ncoc1C(=O)N1CCCC(C(=O)c2ccc(-c3ccccc3)c(F)c2)C1 (centres undefined) | 102% (inactive) | 121% (inactive) | 112% (inactive) | 76.5% (inactive) | 94% (inactive) | 49.9% | 220% (inactive) | -3.24% (inactive) | 110% (inactive) | 8% (inactive) | -19.4% (inactive) | 4.25% (inactive) | -6.69% (inactive) | 101% (inactive) | 0.01 (inactive) | 12% (inactive) | 0.82% (inactive)
11 | Cc1ccc2c(CC(=O)O)coc2c1 | 104% (inactive) | 94.1% (inactive) | 109% (inactive) | 73% (inactive) | 95.4% (inactive) | 61.6% | 132% (inactive) | -0.45% (inactive) | 107% (inactive) | 13% (inactive) | -1.64% (inactive) | 0.71% (inactive) | -0.96% (inactive) | 95.5% (inactive) | 0.02 (inactive) | 13% (inactive) | 0.24% (inactive)
12 | COc1ccc(CNC(=O)c2c(O)c3cccc4c3n(c2=O)CCC4)cc1 | 104% (inactive) | 105% (inactive) | 93.9% (inactive) | 94.4% (inactive) | 99.4% (inactive) | 57.5% | 18.9% (inactive) | -7.47% (inactive) | 96.7% (inactive) | 9% (inactive) | 4.63% (inactive) | 7.55% (inactive) | -1.56% (inactive) | 99.5% (inactive) | 0.62 (active) | 5% (inactive) | 1.17% (inactive)
13 | Cc1ccc2c(c1)C1OCCC1C1N2C(=O)C2C(C(=O)O)C3C=CC21O3 (centres undefined) | 104% (inactive) | 107% (inactive) | 110% (inactive) | 106% (inactive) | 107% (inactive) | 62.2% | 207% (inactive) | 11% (inactive) | 106% (inactive) | 11% (inactive) | 0.35% (inactive) | 41.7% (inactive) | 3.53% (inactive) | 101% (inactive) | -0.32 (inactive) | 11% (inactive) | -13.3% (inactive)
14 | Cc1coc2c1c(C)cc1oc(=O)c(Cc3ccccc3)c(C)c12 | 100% (inactive) | 98.7% (inactive) | 102% (inactive) | 93.7% (inactive) | 101% (inactive) | 56.9% | 138% (inactive) | -11.8% (inactive) | 90.7% (inactive) | -1% (inactive) | -0.64% (inactive) | 16.9% (inactive) | 18.1% (active) | 97.9% (inactive) | -0.14 (inactive) | 1% (inactive) | -8.96% (inactive)
15 | CC12CCC(C(=O)N3CCc4ccccc43)(CC1=O)C2(C)C (centres undefined) | 101% (inactive) | 102% (inactive) | 97.6% (inactive) | 95.9% (inactive) | 91.2% (inactive) | 60.3% | 115% (inactive) | -2.43% (inactive) | 108% (inactive) | 13% (inactive) | -16.3% (inactive) | 5.6% (inactive) | 2.72% (inactive) | 102% (inactive) | -0.24 (inactive) | 4% (inactive) | -10.4% (inactive)
16 | COc1ccc(C2CC(c3ccc([N+](=O)[O-])cc3)=NN2C(=O)c2ccccc2)cc1OC (centres undefined) | 97.1% (inactive) | 101% (inactive) | 97% (inactive) | 108% (inactive) | 116% (inactive) | 64.6% | 211% (inactive) | 13.4% (inactive) | 79.1% (inactive) | 4% (inactive) | 6.46% (inactive) | 65.2% (active) | -0.24% (inactive) | 92.9% (inactive) | 0.59 (active) | 0% (inactive) | -12.9% (inactive)
17 | CC(C)CN1CCN(Cc2ccc(C#CC(C)(C)O)cc2)CC1CCO (centres undefined) | 92% (inactive) | 132% (inactive) | 102% (inactive) | 78.7% (inactive) | 86.6% (inactive) | 67.3% | 215% (inactive) | -8.09% (inactive) | 92.7% (inactive) | 0% (inactive) | -11.4% (inactive) | 29.9% (inactive) | -6.34% (inactive) | 98.3% (inactive) | 0.34 (inactive) | 9% (inactive) | -2.46% (inactive)
